TWEAK-Fn14 inh: TWEAK-Fn14 signaling inhibition | 360,000 tested, 2% active | TWEAK-stimulated Fn14 reporter cells, luciferase luminescence, 8 h | AID 1159606 | inhibition, % at 10 µM; in the data active = inhibition above about 50%
TROY NFkB inh: blocks TROY-dependent signaling in reporter cells; Q293 LMP1-TROYcd NF-kB luciferase reporter, 4 h; inhibition, % at 10 µM; 360,000 tested, 0.98% active; AID 1347056;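 active = compounds whose plate-normalised and pattern-corrected inhibition of the luciferase reporter signal at the single screening dose is 50% or more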
LGR2 antag: inhibitors of bursicon-induced Drosophila LGR2 receptor cAMP signaling. 380,000 tested, 0.35% active. inhibition, % at 9.99 µM. HEK293 LGR2, CRE-luciferase, bursicon-stimulated, 4 h;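 active = drop in luminescence signal, shown as inhibition above about 50% in the replicate tests, limit read from the data, passing the limit was not always enough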;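 also: agonist challenge used bursicon conditioned medium at about half maximal strength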
EBV LMP1 NFkB: inhibitors of Epstein-Barr LMP1-induced NF-kappaB reporter | LMP1-induced NF-kappaB luciferase reporter cells, luminescence | inhibition, % at 12.5 µM | 350,000 tested, 0.69% active | AID 504558; in the data active = inhibition above about 41%;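 also: 0% = neutral control wells and 100% = reference inhibitor control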
HSP90 refold inh: HSP90 refolding inhibition in rabbit reticulocyte lysate; luciferase refolding luminescence, 3 h; inhibition, % at 5.6 µM; 290,000 tested, 0.91% active; AID 1789;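 active = inhibition above the screen-wide mean plus 3 SD, computed separately per campaign, cut at about 16% in these data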;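 also: 0% = DMSO wells and 100% = 60 µM geldanamycin wells; inhibitors lower the luminescence because luciferase stays unfolded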
aDG glyco act: increases alpha dystroglycan glycosylation. AID 624168. Pro5-aDG cells, alpha-DG glycosylation AlphaScreen (IIH6); 0% Pro5, 100% B10-LARGE cell signal. activation, % at 10 µM. 360,000 tested, 0.22% active;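 active = activation of at least 8% versus controls, or a plate z-score of at least 8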;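 also: Pro5 are CHO cells carrying HIG-tagged alpha-DG that lacks glycosylation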
aDG conf: alpha-DG glycosylation activation, confirmation. Pro5-aDG cells, IIH6 AlphaLISA; scaled to LARGE-overexpressing B10 cells as 100%. shares compounds with aDG glyco act. 600 tested, 17% active. AID 651671. activation, % at 10 µM (by protocol);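 active = activation of at least 7% in one or more replicates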;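 also: cells exposed to compound for two days before detection; 0% = DMSO-treated Pro5 cells and 100% = DMSO-treated B10-LARGE cells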
Numbers without * were called inactive. This is a sample that favours compounds with a hit; in the whole collection about 2.6% have one here.

Screening CC(C)Oc1ccc(OCCCN2CCCCCC2)cc1 returned TWEAK-Fn14 inh -8, TROY NFkB inh 8, EBV LMP1 NFkB -4, HSP90 refold inh 0, aDG glyco act 5.2* and aDG conf 13*.
`O=C(COC(=O)c1ccc(N2CCCC2=O)cc1)Nc1ccccc1` gave TWEAK-Fn14 inh 9, TROY NFkB inh 1, LGR2 antag -16, EBV LMP1 NFkB -3 and aDG glyco act 2.
`O=C(Nc1ccc(Cl)cc1)N1CCCN(Cc2ccc(F)cc2)C1` gave TWEAK-Fn14 inh 3, TROY NFkB inh -4, LGR2 antag 14, EBV LMP1 NFkB -32, HSP90 refold inh 9, aDG glyco act 7.8* and aDG conf 1.
CCOc1nc(NCCc2ccc(OC)c(OC)c2)nc(N2CCN(c3ccc(OC)cc3)CC2)n1 was read as TWEAK-Fn14 inh 19, TROY NFkB inh -6, EBV LMP1 NFkB 1, HSP90 refold inh 0 and aDG glyco act 0.
`CCn1c(Cc2ccccc2)nnc1SCC(=O)Nc1cc(C)on1` gave TWEAK-Fn14 inh -4, TROY NFkB inh 8, LGR2 antag 11, EBV LMP1 NFkB 4, HSP90 refold inh -1, aDG glyco act 44* and aDG conf -1.
Screening CCc1ccccc1NC(=O)c1ccc([N+](=O)[O-])s1 returned TWEAK-Fn14 inh 3, TROY NFkB inh -3, LGR2 antag -7, EBV LMP1 NFkB 2, HSP90 refold inh 3, aDG glyco act 13* and aDG conf 1.
`O=C(OCc1ccccc1)N1CCC2CC1c1cc(Cl)ccc12` (configuration not stated) gave TWEAK-Fn14 inh 6, TROY NFkB inh -38, LGR2 antag -15, EBV LMP1 NFkB -11, aDG glyco act 9.7* and aDG conf 0.
Screening CO[C@@H]1CN(C)C(=O)c2ccc(NC(=O)Nc3cccc(F)c3)cc2OC[C@H](C)N(C(=O)C2CC2)C[C@H]1C returned LGR2 antag 10.
For Nc1ccc(-n2nc3ccccc3n2)cc1 the results were TWEAK-Fn14 inh 19, TROY NFkB inh -49, LGR2 antag -40, EBV LMP1 NFkB -1 and aDG glyco act 0.
For Cc1cccc(Nc2nc(N)nc(CN3CCN(c4ccc(F)cc4)CC3)n2)c1 the results were TWEAK-Fn14 inh 14, TROY NFkB inh 0, EBV LMP1 NFkB -16, HSP90 refold inh 9, aDG glyco act 12* and aDG conf 1.
`CCN(C(=O)c1ccc(C(C)(C)C)cc1)c1nnc(Cn2nnc3ccccc32)s1` gave TWEAK-Fn14 inh 73*, TROY NFkB inh 40, EBV LMP1 NFkB 2, HSP90 refold inh 9, aDG glyco act 7.9* and aDG conf 3.
`Cc1noc(C)c1NC(=O)N1C[C@@H](O)COC[C@H]2O[C@@H](CC(=O)NCC3CC3)CC[C@@H]21` gave LGR2 antag -24.
Screening Cc1cccc(Nc2nc(-c3c(C)nc4ccccn34)cs2)c1 returned TWEAK-Fn14 inh 66*, TROY NFkB inh 41, EBV LMP1 NFkB 21, HSP90 refold inh 2, aDG glyco act 4.4* and aDG conf 4.
Screening O=C(C[C@H]1CC[C@@H](NC(=O)Nc2cc(F)ccc2F)[C@H](CO)O1)Nc1ccccc1 returned LGR2 antag 2.
For O=C(NC[C@@H]1[C@H](c2ccccc2)[C@H](CO)N1Cc1ccccn1)C1CCCC1 the results were LGR2 antag 3.
`CN(C)C(=O)c1ccc(-c2ccccc2[C@@H]2[C@@H](C#N)N(C(=O)C3CC3)[C@@H]2CO)cc1` gave LGR2 antag -3.
For CN1C(=O)N(C)c2cccc3cccc1c23 the results were TWEAK-Fn14 inh -7, TROY NFkB inh 14, LGR2 antag -15, EBV LMP1 NFkB 6, HSP90 refold inh 0 and aDG glyco act 0.

Bioassay records (PubChem BioAssay)
